In PubChem BioAssay:
Active and inactive are the calls of the source. No rule for the calls is given here.

Target: Pantothenate synthetase (Mycobacterium tuberculosis (strain ATCC 25618 / H37Rv)) (UniProt P9WIL5)
Assay: Recombinant Mtb pantothenate synthetase (PanC) inhibitors, coupled enzyme, confirmatory (AID 375);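 also: 0% = full reaction with vehicle and 100% = no enzyme background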
Conditions: coupled enzyme assay; at 10 µM, stronger effect = higher value

Sequence of Pantothenate synthetase (Mycobacterium tuberculosis (strain ATCC 25618 / H37Rv)) (P9WIL5 whole entry, looked up): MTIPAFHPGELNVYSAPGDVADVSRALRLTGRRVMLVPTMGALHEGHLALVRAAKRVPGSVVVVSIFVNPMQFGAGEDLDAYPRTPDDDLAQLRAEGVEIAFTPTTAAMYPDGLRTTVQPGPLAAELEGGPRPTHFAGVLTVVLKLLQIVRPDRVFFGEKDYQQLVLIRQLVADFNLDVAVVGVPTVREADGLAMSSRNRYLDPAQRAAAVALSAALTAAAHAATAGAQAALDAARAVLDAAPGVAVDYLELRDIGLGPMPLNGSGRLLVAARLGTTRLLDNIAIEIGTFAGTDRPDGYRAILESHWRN

Structure (SMILES)	inhibition
CCOC(=O)C1=C(O)CCn2c1nc1ccccc12	2% (inactive)
Cc1cc(C)c(C#N)c(SCc2ccc(C#N)cc2)n1	0% (inactive)
O=C(Cn1c(=O)sc2ccccc21)NCCOc1ccccc1F	0% (inactive)
CCOC(=O)c1nnn(CC(=O)Nc2cccc(OC)c2)c1C(=O)OCC	9% (inactive)
CN(C(=O)COC(=O)C1CCN(S(=O)(=O)c2cccs2)CC1)C1CCS(=O)(=O)C1 (stereo not drawn)	7% (inactive)
COc1ccc(C2(C(=O)Nc3cc(C)on3)CCOCC2)cc1	2% (inactive)
Cc1cc(C)n2cc(CSCc3ccco3)nc2n1	2% (inactive)
Cn1c(SCC(=O)Nc2ccc(F)cc2)nnc1-c1cccnc1	0% (inactive)
COC(=O)c1ccc(-c2ccco2)n1Cc1nc(-c2ccc(OC)c(OC)c2)oc1C	2% (inactive)
CCCCCCc1ccc(-c2ncc(N)cn2)cc1	0% (inactive)
CC(=O)Nc1c(C(=O)C2CC2)oc2ccccc12	3% (inactive)
CN1C(=O)C(O)(CC(=O)c2ccc(F)cc2)c2cc(Br)ccc21 (stereo not drawn)	0% (inactive)
CCOc1ccc(OCC)c(NC(=O)CCCN2C(=O)c3cccnc3C2=O)c1	0% (inactive)
Cc1cc(Nc2ccccc2)n(CCC#N)n1	14% (inactive)
Cc1ccc(Cn2ncc3c(NCCCN4CCOCC4)ncnc32)cc1	8% (inactive)
COc1cc2c(cc1OC)C(c1ccc(C)o1)CC(=O)N2 (stereo not drawn)	3% (inactive)
O=C(NCCN1CCOCC1)c1ccc(CS(=O)(=O)Cc2ccccc2F)o1	2% (inactive)
Cc1[nH]nc2c1C(CCc1ccccc1)C(C#N)=C(N)O2 (stereo not drawn)	0% (inactive)
CC1(C)CC(=O)c2cnc(NC(=O)CCc3ccccc3)nc2C1	0% (inactive)
CCSc1cc(C2C(C(=O)OC)=C(C)NC3=C2C(=O)CCC3)c(C)o1 (stereo not drawn)	0% (inactive)
Clc1cccc(Nc2c3c(nc4ncnn24)CCC3)c1	0% (inactive)
Cc1nc2ccccc2c2oc(C(=O)NCCN3CCCCC3C)cc12 (stereo not drawn)	0% (inactive)
COc1cccc(C(=O)Nc2cnc(NC(=O)c3ccco3)cc2C)c1	9% (inactive)
